From PubChem
AMA1 RON2 block – inhibitors of Plasmodium falciparum AMA1-RON2 interaction | AlphaScreen AMA1-biotinylated RON2 peptide binding | Potency, µM (doses to about 58.2 µM), inactives show at the highest dose activity change, negative = inhibition, usual class: inhibitors | 360,000 tested, 0.2% active;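 further: potency means the concentration at half of the fitted maximal effect; 0% = vehicle wells and -100% = peptide control; nearly all actives have a fitted effect of over 45% in size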
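AMA1 (3D7) with his tag at 25 nM final met compounds first, then biotinylated RON2 peptide at 25 nM; detection used donor plus acceptor beads, 10 µg/mL apiece, read by AlphaScreen after 30 min at room temperature.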
Shiga toxin inh – inhibitors of Shiga toxin in Vero cells | Vero cells, Shiga toxin protein synthesis inhibition reporter | inhibition, % at 38.7 µM | 290,000 tested, 9.2% active | AID 2315; in the data active means inhibition mostly above about 28%, no sharp cut-off; inactive means mostly below about 43%; further: 0% is about no effect
CHX counter – counter-screen hit for Shiga toxin inhibitors, cycloheximide; cell reporter, cycloheximide protein synthesis inhibition counterscreen; max response, %; 300,000 tested, 12% active; in the data active means max response mostly above about 13%, no sharp cut-off; inactive means mostly below about 14%; further: read at 38.3 µM for the half of the compounds with a filed dose; 0% is about no effect
Pf growth 48h – P. falciparum growth inhibition at 48 hours (one generation) | P. falciparum luciferase growth in erythrocytes, 48 h | Potency, µM (series often up to 28.7 µM), for inactives: top-dose activity change, negative = inhibition, usual class: inhibitors | 310,000 tested, 5.9% active | AID 504832; further: potency means the concentration at half of the fitted maximal effect; on the % scale 0 is the no-effect control and ±100 the full control effect
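A one-generation exposure of luciferase-tagged malaria parasites in RPMI 1640/Albumax erythrocyte culture, 37 C and 5% CO2. Inhibition is inferred from decreased luminescence after adding detection reagent.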
SARS PLP yeast – SARS-CoV PLP inhibition in yeast; S. cerevisiae expressing SARS-CoV PLpro, growth rescue; 330,000 tested, 0.19% active; Potency, µM (series often up to 32.9 µM), for inactives: top-dose activity, positive = growth rescue, hits mostly activators; calls by dose curve; further: potency means the concentration at half of the fitted maximal effect; 0% is about no effect; nearly all actives have a fitted effect of over 55% in size
Pf growth 96h – inhibits malaria parasite growth, 96 h; P. falciparum luciferase reporter growth, 96 h; Potency, µM (top dose mostly 28.7 µM), without a hit: top-dose activity change, negative = inhibition, actives largely listed as inhibitors; 320,000 tested, 6.9% active; AID 504834; further: potency means the concentration at half of the fitted maximal effect; on the % scale 0 is the no-effect control and ±100 the full control effect
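Two parasite generations (96 h, 37 C, 5% CO2) of compound exposure in infected erythrocytes (0.05% parasitemia, 2% hematocrit). Luciferase-reporter P. falciparum; decreased luminescence indicates inhibited growth, aimed at apicoplast-acting delayed death.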
* hit, by the source's call; i = inactive; ? = inconclusive; nt = no result shown; [ ] = dose if it differs, or a comment. Rows were chosen to be rich in hits. Some 19% of all compounds tested hit in one or more screens of this group. Unless noted, the call rests on the fitted dose curve; in most records, active means well fitted curve in the direction sought with a large enough effect; inconclusive means small, poorly fitted or top-dose-only effect, or another doubt; inactive means no such curve, though single readings can be large; an effect the other way counts as inactive or inconclusive.

SMILES	AMA1 RON2 block	Shiga toxin inh	CHX counter	Pf growth 48h	SARS PLP yeast	Pf growth 96h
CC(C)c1ccc(C(=O)Nc2ccc(S(=O)(=O)NC3=NCCCCC3)cc2)cc1	-6.1%	nt	nt	nt	nt	nt
Cc1c(C(=O)Nc2cc(F)ccc2F)sc2nc3n(c(=O)c12)CCCCC3	-2.1%	31.0	36.3*	104.5%	1.7%	?
O=C(Cc1cccs1)N1CCCC(c2nc3c(nnn3Cc3cccc(Cl)c3)c(=O)[nH]2)C1 (centres undefined)	-17.2%	16.1	-1.8	8.28µM*	?	-7.5%
CCCN(CC(=O)Nc1ccccc1OC)C(=O)c1ccc(COc2ccccc2)o1	-2.4%	nt	nt	14.7µM*	1.2%	?
CCOc1ccc(N2C(=O)CC(N(CCc3ccc(OC)c(OC)c3)C(=O)/C=C/C(=O)O)C2=O)cc1 (centres undefined)	-1.1%	-15.4	-1.6	-5.1%	1.8%	6.8%
NC(N)=NC(N)=Nc1ccc2ccccc2c1	48.1%	15.4	7.0	?	-0.3%	?
Cc1cccc2cc(CN(Cc3cccs3)Cc3nnnn3Cc3ccccc3)c(=O)[nH]c12	-1.3%	-10.0	-5.1	?	0.8%	-1.3%[5.75 µM]
CC(Oc1ccc(Br)cc1Br)C(=O)Nc1cccnc1Cl (centres undefined)	26.3%	-5.7	-1.2	-2.8%	-6.2%	?
NC(=O)C1(N2CCCCC2)CCN(C(=O)c2cc(COc3c(F)cccc3F)on2)CC1	4.6%	nt	nt	nt	nt	nt
COc1cccc(CN(C)C(=O)C(CCSC)NS(=O)(=O)c2ccc3c(c2)OCCO3)c1OC (centres undefined)	-0.4%	nt	nt	11.7µM*	-1.7%	?
CN(C)c1ccc(C(O)Cc2nc3ccccc3n2C)cc1 (centres undefined)	-9.6%	62.7*	25.4*	15.6%	-7.1%	9.2%
CCC(C)NC(=O)c1ccc(CSCc2ccc(Cl)cc2)o1 (centres undefined)	-8.7%	1.9	-0.5	?	-5.5%	12.1%
CN(Cc1ccc(Cl)s1)C(=O)CCl	9.7%	21.0	8.0	9.28µM*	-4.2%	1.47µM*
O=C(c1ccccc1)c1c[nH]c2cc3c(cc2c1=O)OCO3	nt	22.8	-0.8	-2.5%	-7.3%	?
COC(=O)c1ccc(NC(=O)c2ccc3c(c2)OCO3)cc1	7.9%	42.6*	24.4*	97.3%	-1.5%	14.7µM*
COc1ccc(C(=O)n2nc(-c3ccccc3)nc2SC)cc1	-1.8%	11.3	-1.6	35.2%	3.2%	?
O=C1NC2(CCCCC2)N=C1c1ccc(F)cc1	23.8%	30.2	2.1	?	-12.1%	21.9%
Cc1ccc(NC(=O)COc2ccc(Br)cc2CO)cc1	33.9%	69.5	26.5*	nt	-6.6%	?
N#Cc1cc2c(nc1SCC(O)CS(=O)(=O)Cc1ccccc1)CCCC2 (centres undefined)	-1.8%	-12.5	-0.8	-11.2%	2.2%	nt
O=C(/C=C/c1ccc([N+](=O)[O-])cc1)NC1CC2CCC1C2 (centres undefined)	0.3%	48.8*	43.2*	-5.3%	-8.8%	-10.6%
O=C(O)C1(c2cccc(Cl)c2)CCC1	0.0%	-3.0	-3.5	-1.5%	-4.2%	?
NC(=O)Cn1nnc(-c2ccc(NC(=O)c3ccc(F)cc3)cc2)n1	-7.6%	70.0*	27.3*	20.2%	2.3%	?
CCCCC(=O)N1C/C=C\C(c2ccc(OC)cc2)N(Cc2ccc(F)cc2)C(=O)[C@H]1Cc1ccccc1 (some centres undefined)	0.0%	2.6	14.1	11.7µM*	-6.8%	10.4µM*
O=C(N/N=C/C=C/c1ccc([N+](=O)[O-])cc1)C1COc2ccccc2O1 (centres undefined)	68.1%	14.1	3.6	10.6%	-37.6%	11.7µM*
C#CCOCCOCCOCCNc1nc(N2CCN(C(=O)CCCCCCCCCCNC(=O)[C@H](CCCCN)n3cc(CCCC(=O)O)nn3)CC2)nc(N2CCN(C(=O)CCCCCCCCCCNC(=O)[C@H](CCCCN)n3cc(CCCC(=O)O)nn3)CC2)n1	-3.4%	nt	nt	?	-13.0%	?
O=C(CNCC1CCCCC1)Nc1ccc(N2CCCCC2)cc1	nt	-2.1	15.3	-14.8%	0.4%	5.7%
Cc1[nH]nc(SCC(=O)NC2CCCCC2)c1[N+](=O)[O-]	1.6%	-15.9	6.2	76.5%	1.7%	?
CC1CCCN(C(=O)c2ccc(CNc3c(N4CCCCC4)c(=O)c3=O)cc2)C1 (centres undefined)	-0.7%	-11.6	4.3	nt	-2.4%	24.8%
O=[N+]([O-])c1ccc(OCc2cnc(Cl)s2)cc1	-7.6%	31.8	31.9*	20.9%	0.7%	17.6%
c1ccc(CCCNCCCn2cnc3c(OCc4ccccc4)ncnc32)cc1	-2.6%	nt	nt	nt	nt	nt
